Results filed as inconclusive are left out. A call without a number means that no potency is given here. Activity calls are given as the source filed them. Calls come from the whole dose curve; as a rule, active = well fitted cell-killing curve with a large enough effect in the repeat runs; inconclusive = weak or mixed curves, or effect the other way; inactive = flat fitted curve, though single readings scatter.

Among the data in PubChem BioAssay (Tox21) are Potency values, retold here.
Potency is the fitted concentration of half-maximal effect.

This assay in a line: qHTS RealTime-Glo MT Cell Viability Assay in HEK293 cells - 16 hour (AID 1224872). Note: nearly all actives have a fitted effect of over 50% in size. Particulars: RealTime-Glo luminescence; series mostly up to 76.8 µM. The text has this: National Center for Advancing Translational Sciences [NCATS]
NIH Chemical Genomics Center [NCGC]
U.S. Environmental Protection Agency [EPA]
National Institutes of Environmental Health Sciences [NIEHS]
National Toxicology Program [NTP]
U.S. Food and Drug Administration [FDA]
Measure of cell viability is critical in the cell-base assay. Analysis of cell viability is necessary for the characterization of cell responses to cytotoxic drugs and environmental stress. A RealTime-Glo MT Cell Viability Assay to monitor cell viability in real time of continues cell culture during 40 hours of compound treatment was used to screen Tox21 10K library compounds in Hek293 cells. The RealTime-Glo MT Cell Viability Assay is a nonlytic, homogeneous, bioluminescent method to measure cell viability in real time using a simple, plate-based method. The assay involves adding NanoLuc luciferase and a cell-permeant prosubstrate to cells in culture. Viable cells reduce the proprietary prosubstrate to generate a substrate for NanoLuc luciferase. This substrate diffuses from cells into the surrounding culture medium, where it is rapidly used by the NanoLuc Enzyme to produce a luminescent signal. The signal correlates with the number of viable cells, making the assay well suited for cytotoxicity studies.
Tox21 Assay Protocol Summary:
The mixture of Hek293 cell suspension and reagents were dispensed at 600cells/6 ul/well in 1536-well tissue culture treated black solid bottom plates using a Multidrop dispenser. After the assay plates were incubated at a 37 C/5% CO2 incubator for 5 hours, 23 nL of compounds dissolved in DMSO, positive and negative controls was transferred to the assay plate by a pintool work station. The plates were incubated at 37 C for 40 hours. The luminescence intensity were measured at 0h, 8h, 16h, 24h, 32h and 40h time points using ViewLux plate reader during compound treatment.
Take `CCCCCCCCCCl`: the Potency entry is “inactive”.

For the molecule `CCCCOC(=O)c1ccccc1`, the Potency result is “inactive”.

`O=C(CCNNC(=O)c1ccncc1)NCc1ccccc1`: the Potency result was “inactive”.

For the molecule `CCN(CC)CC(=O)Nc1c(C)cccc1C`, the Potency was 10.7 µM (active).

Consider `CC(C)(C)c1nnc(NS(=O)(=O)c2ccc(N)cc2)s1`, for which the Potency entry is “inactive”.

For `CC1=CCC(C(C)C)=CC1`, the Potency result was “inactive”.

`O=C(O)Cc1ccc(Cl)cc1Cl`: the Potency entry is “inactive”.

`CC(=O)OC(C)OC(=O)C(C)c1ccc(-c2ccccc2)c(F)c1` (stereo not given): the Potency result was “inactive”.

Take `COc1cc2c(cc1OC)[C@@H]1CC(=O)[C@@H](CC(C)C)CN1CC2`: the Potency result is “inactive”.

Regarding `OCCCCC(O)CO` (stereo not given), the Potency entry was “inactive”.

For `CC(=O)Nc1ccc(S(=O)(=O)Nc2ccc([N+](=O)[O-])cc2)cc1`, the Potency entry was “inactive”.

`CN(C)CCOCCO`: the Potency result is “inactive”.

With `O=P(O)(O)OP(=O)(O)O`, the Potency entry is “inactive”.

Turning to `CN=C(NC#N)Nc1ccc(C2=NNC(=O)CC2C)cc1` (stereo not given), the Potency entry was “inactive”.

Take `CCCCNc1ccc(C(=O)OCCN(C)C)cc1`: the Potency result was “inactive”.

As to `CC(C)(C)c1n[nH]c(=S)n(N)c1=O`, the Potency entry was “inactive”.

On to `ClCCCl`, for which the Potency result was “inactive”.

With `Cc1c(I)c(=O)n(-c2ccccc2)n1C`, the Potency entry was “inactive”.

Consider `C=C(C)C(=O)OCc1ccccc1`, for which the Potency result was “inactive”.

Turning to `CC(C)C(=O)OCc1cccc(OC(=O)[C@@H]2N3C(=O)[C@@H](NC(=O)Cc4ccccc4)[C@H]3SC2(C)C)c1`, the Potency entry was “inactive”.

In the case of `CC(C)NCC(O)COc1ccc(COCCOC(C)C)cc1` (stereo not given), the Potency result is “inactive”.

`C=CCCCCCCCCCCCC`: the Potency entry is “inactive”.

Take `CCCCCCCCSCC`: the Potency entry is “inactive”.

Regarding `COc1ccc(Br)c(C)c1`, the Potency entry was “inactive”.

With `Cc1cc(C(C)(C)C)c(O)c(C)c1CC1=NCCN1`, the Potency result is “inactive”.

As to `CC(C)CC(C)CC(C)CC(C)COC(=O)c1ccccc1C(=O)OCC(C)CC(C)CC(C)CC(C)C` (stereo not given), the Potency entry is “inactive”.

In the case of `COCCOCCOCCOCCOCCO`, the Potency result is “inactive”.

As to `CCCCCCCCCCCCCC`, the Potency entry is “inactive”.

Consider `Cc1ccccc1OCC(O)CO` (stereo not given), for which the Potency entry is “inactive”.

`CC1(CO)CN(c2ccccc2)NC1=O` (stereo not given): the Potency result is “inactive”.

For the molecule `N#Cc1ccc(C(=O)O)cc1`, the Potency result is “inactive”.

For the molecule `Cc1cccc(C)c1OCC(C)N` (stereo not given), the Potency result was “inactive”.

Take `CC(C)(C)OC(=O)c1ccc(O)cc1`: the Potency entry was “inactive”.

Take `BrCc1cccc(Oc2ccccc2)c1`: the Potency result is “inactive”.

Take `COC(=O)c1ccccc1C(=O)c1ccc(OCCN2CCCCC2)cc1`: the Potency result was “inactive”.

On to `C[Si](C)(C)C`, for which the Potency result was “inactive”.

Take `CC(S)C(=O)NCC(=O)O` (stereo not given): the Potency result is “inactive”.

For the molecule `CCC(CC)CO`, the Potency entry is “inactive”.

As for `CCCCCCCCC(=O)Cl`, the Potency result is “inactive”.

`O=C(Nc1ccc(Cl)c(Cl)c1)C1CC1`: the Potency is 9.52 µM (active).
